Laboratory results taken from PubChem BioAssay AID1159580 (chemical genetic matrix, 2015).
Screen size: about 5,500 compounds; about 2,000 (36%) were called active. Inconclusive results (about 18%) are left out. No stated cut-off is given here; in the data, active means normalized growth mostly below about 0.91 (no sharp cut-off); inconclusive means no clear call, values can overlap the other calls; inactive means mostly above about 0.92. This is one part of the list.

Assay: chemical genetic growth profiling, strain panel (AID 1159580);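 further: tested at 20 µM; growth read once vehicle control cultures reached saturation at 30 °C; 1 = growth at the plate median or of vehicle wells; lower values mean less growth of the strain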
Settings: growth OD
[1] = S. cerevisiae deletion strains, locus YAL013W, strain DEP1, hits give low values
[2] = S. cerevisiae deletion strains, locus YBR229C, strain ROT2, hits give low values
[3] = S. cerevisiae deletion strains, locus YDL101C, strain DUN1, hits give low values
[4] = S. cerevisiae deletion strains, locus YDL134C, strain PPH21, hits give low values
[5] = S. cerevisiae deletion strains, locus YDR150W, strain NUM1, hits give low values
[6] = S. cerevisiae deletion strains, locus YEL061C, strain CIN8, hits give low values
[7] = S. cerevisiae deletion strains, locus YGR078C, strain PAC10, hits give low values
[8] = S. cerevisiae deletion strains, locus YGR229C, strain SMI1, hits give low values
[9] = S. cerevisiae deletion strains, locus YHR030C, strain SLT2, hits give low values
[10] = S. cerevisiae deletion strains, locus YJR043C, strain POL32, hits give low values
[11] = S. cerevisiae deletion strains, locus YJR075W, strain HOC1, hits give low values
[12] = S. cerevisiae deletion strains, locus YKL190W, strain CNB1, hits give low values
[13] = S. cerevisiae deletion strains, locus YLR039C, strain RIC1, hits give low values
[14] = S. cerevisiae deletion strains, locus YLR262C, strain YPT6, hits give low values
[15] = S. cerevisiae deletion strains, locus YMR263W, strain SAP30, hits give low values
[16] = S. cerevisiae deletion strains, locus YMR307W, strain GAS1, hits give low values
[17] = S. cerevisiae deletion strains, locus YNL153C, strain GIM3, hits give low values
[18] = S. cerevisiae deletion strains, locus YNL322C, strain KRE1, hits give low values
[19] = S. cerevisiae deletion strains, locus YPL055C, strain LGE1, hits give low values
[20] = S. cerevisiae deletion strains, locus YPL241C, strain CIN2, hits give low values
[21] = S. cerevisiae strains, strain wild type, hits give low values

Measured: normalized growth

C[C@H]1OC(n2cc(F)c(=O)[nH]c2=O)C(O)[C@@H]1O (stereo partly specified)
inactive: [1] 1 | S. cerevisiae deletion strains, locus YBR021W, strain FUR4, hits give low values 1 | [2] 1.01 | S. cerevisiae deletion strains, locus YCL029C, strain bik1, hits give low values 0.973 | S. cerevisiae deletion strains, locus YDL035C, strain GPR1, hits give low values 1 | S. cerevisiae deletion strains, locus YDL074C, strain BRE1, hits give low values 1.02 | [3] 1 | [4] 1 | S. cerevisiae deletion strains, locus YDL185W, strain tfp1, hits give low values 0.97 | S. cerevisiae deletion strains, locus YDL192W, strain arf1, hits give low values 0.97 | S. cerevisiae deletion strains, locus YDR101C, strain arx1, hits give low values 1 | [5] 0.982 | S. cerevisiae deletion strains, locus YDR162C, strain NBP2, hits give low values 1.04 | S. cerevisiae deletion strains, locus YDR318W, strain mcm21, hits give low values 0.973 | S. cerevisiae deletion strains, locus YDR388W, hits give low values 0.986 | S. cerevisiae deletion strains, locus YDR502C, strain sam2, hits give low values 1 | [6] 1 | S. cerevisiae deletion strains, locus YER110C, hits give low values 0.948 | S. cerevisiae deletion strains, locus YER155C, strain BEM2, hits give low values 0.995 | S. cerevisiae deletion strains, locus YER167W, strain BCK2, hits give low values 0.989 | S. cerevisiae deletion strains, locus YGL078C, strain dbp3, hits give low values 0.979 | S. cerevisiae deletion strains, locus YGL086W, strain mad1, hits give low values 0.957 | S. cerevisiae deletion strains, locus YGL248W, strain PDE1, hits give low values 1.01 | [7] 1.02 | S. cerevisiae deletion strains, locus YGR135W, strain pre9, hits give low values 1 | [8] 1.03 | S. cerevisiae deletion strains, locus YGR252W, strain gcn5, hits give low values 1.01 | [9] 0.996 | S. cerevisiae deletion strains, locus YHR079C, strain IRE1 (second series), hits give low values 0.985 | S. cerevisiae deletion strains, locus YHR094C, strain hxt1, hits give low values 0.968 | S. cerevisiae deletion strains, locus YHR129C, strain ARP1, hits give low values 1 | S. cerevisiae deletion strains, locus YHR200W, strain rpn10, hits give low values 0.969 | S. cerevisiae deletion strains, locus YIL066C, strain RNR3, hits give low values 0.99 | S. cerevisiae deletion strains, locus YIL073C, strain SPO22, hits give low values 0.894 | S. cerevisiae deletion strains, locus YIL125W, strain kgd1, hits give low values 0.973 | S. cerevisiae deletion strains, locus YIR030C, strain dcg1, hits give low values 0.982 | S. cerevisiae deletion strains, locus YJL095W, strain BCK1, hits give low values 1.04 | S. cerevisiae deletion strains, locus YJL134W, strain LCB3, hits give low values 1.01 | S. cerevisiae deletion strains, locus YJL168C, strain set2, hits give low values 0.993 | S. cerevisiae deletion strains, locus YJL187C, strain SWE1 (second series), hits give low values 1.01 | [10] 0.993 | [11] 1.01 | S. cerevisiae deletion strains, locus YKL009W, strain mrt4, hits give low values 0.959 | S. cerevisiae deletion strains, locus YKL068W, hits give low values 0.98 | S. cerevisiae deletion strains, locus YKL085W, strain MDH1 (second series), hits give low values 0.981 | S. cerevisiae deletion strains, locus YKL085W, strain MDH1, hits give low values 0.981 | [12] 1 | S. cerevisiae deletion strains, locus YKR001C, strain vps1, hits give low values 0.966 | [13] 0.994 | S. cerevisiae deletion strains, locus YLR058C, strain SHM2, hits give low values 0.993 | S. cerevisiae deletion strains, locus YLR102C, strain apc9, hits give low values 0.983 | [14] 1 | S. cerevisiae deletion strains, locus YLR268W, strain sec22, hits give low values 0.995 | S. cerevisiae deletion strains, locus YLR330W, strain CHS5, hits give low values 0.994 | S. cerevisiae deletion strains, locus YLR342W, strain FKS1 (second series), hits give low values 0.991 | S. cerevisiae deletion strains, locus YLR371W, strain rom2, hits give low values 0.961 | S. cerevisiae deletion strains, locus YLR418C, strain cdc73, hits give low values 1.05 | S. cerevisiae deletion strains, locus YML016C, strain PPZ1, hits give low values 1 | S. cerevisiae deletion strains, locus YML032C, strain rad52, hits give low values 0.951 | S. cerevisiae deletion strains, locus YML124C, strain tub3, hits give low values 0.974 | S. cerevisiae deletion strains, locus YMR078C, strain ctf18, hits give low values 0.945 | S. cerevisiae deletion strains, locus YMR223W, strain ubp8, hits give low values 0.975 | [15] 1.02 | [16] 0.977 | S. cerevisiae deletion strains, locus YNL067W, strain RPL9B, hits give low values 1.02 | S. cerevisiae deletion strains, locus YNL128W, strain TEP1, hits give low values 1.01 | [17] 1.02 | S. cerevisiae deletion strains, locus YNL233W, strain BNI4, hits give low values 1.02 | S. cerevisiae deletion strains, locus YNL250W, strain rad50, hits give low values 0.984 | S. cerevisiae deletion strains, locus YNL271C, strain bni1, hits give low values 0.988 | S. cerevisiae deletion strains, locus YNL298W, strain CLA4, hits give low values 0.963 | S. cerevisiae deletion strains, locus YNL307C, strain MCK1, hits give low values 0.967 | [18] 0.998 | S. cerevisiae deletion strains, locus YNR052C, strain pop2, hits give low values 0.958 | S. cerevisiae deletion strains, locus YOL006C, strain TOP1, hits give low values 1.03 | S. cerevisiae deletion strains, locus YOL012C, strain htz1 1.08 | S. cerevisiae deletion strains, locus YOL147C, strain pex11, hits give low values 0.982 | S. cerevisiae deletion strains, locus YOR061W, strain CKA2, hits give low values 1.01 | S. cerevisiae deletion strains, locus YOR069W, strain VPS5, hits give low values 1 | S. cerevisiae deletion strains, locus YOR136W, strain idh2, hits give low values 0.983 | S. cerevisiae deletion strains, locus YOR144C, strain elg1, hits give low values 0.965 | S. cerevisiae deletion strains, locus YOR184W, strain ser1, hits give low values 0.921 | S. cerevisiae deletion strains, locus YOR316C, strain cot1, hits give low values 0.974 | [19] 1.02 | [20] 0.996 | S. cerevisiae deletion strains, locus YPR119W, strain clb2, hits give low values 0.985 | S. cerevisiae deletion strains, locus YPR141C, strain kar3, hits give low values 0.974 | S. cerevisiae deletion strains, locus YPR163C, strain tif3, hits give low values 0.964 | S. cerevisiae deletion strains, locus YPR167C, strain met16, hits give low values 0.988 | S. cerevisiae deletion strains, strain wtn01, hits give low values 0.994 | [21] 1

C[C@H]1O[C@@H](n2cc(F)c(=O)[nH]c2=O)[C@H](O)[C@@H]1O
inactive: [1] 1.04 | S. cerevisiae deletion strains, locus YAL040C, strain CLN3, hits give low values 1 | S. cerevisiae deletion strains, locus YCL061C, strain MRC1 (second series), hits give low values 1.01 | S. cerevisiae deletion strains, locus YDR363W, strain ESC2, hits give low values 1.02 | S. cerevisiae deletion strains, locus YER002W, strain NOP16, hits give low values 1.04 | [8] 1.07 | [11] 1.01 | [15] 1.01 | [16] 1 | [17] 1.02 | S. cerevisiae deletion strains, locus YNL175C, strain NOP13, hits give low values 1 | S. cerevisiae deletion strains, locus YNL197C, strain WHI3, hits give low values 1 | S. cerevisiae deletion strains, locus YNL224C, strain SQS1, hits give low values 0.984 | [18] 1.02 | S. cerevisiae deletion strains, locus YOR083W, strain WHI5 (second series), hits give low values 1.01 | [19] 1.02 | [20] 1.01

CN(C)c1ccc(C(=O)NN)cc1
inactive: [1] 1.02 | [2] 1.02 | [3] 1.02 | [4] 1.01 | [5] 0.924 | [6] 0.99 | [7] 1.01 | [9] 1.08 | S. cerevisiae deletion strains, locus YHR087W, strain rtc3, hits give low values 1.03 | S. cerevisiae deletion strains, locus YJL187C, strain SWE1, hits give low values 1.01 | [10] 1.02 | [11] 1 | [12] 1.01 | [13] 1.14 | S. cerevisiae deletion strains, locus YLR058C, strain SHM2 (second series), hits give low values 1.02 | S. cerevisiae deletion strains, locus YLR085C, strain ARP6, hits give low values 0.96 | [14] 1.15 | S. cerevisiae deletion strains, locus YML094W, strain GIM5, hits give low values 1.01 | S. cerevisiae deletion strains, locus YMR219W, strain ESC1, hits give low values 1.01 | [15] 0.992 | [17] 1.02 | S. cerevisiae deletion strains, locus YNL298W, strain CLA4 (second series), hits give low values 1 | [18] 1 | S. cerevisiae deletion strains, locus YNR030W, strain Alg12, hits give low values 1.01 | [19] 0.954 | [20] 0.997 | S. cerevisiae deletion strains, locus YPR135W, strain CTF4, hits give low values 1 | [21] 1.02
